FMDV inh: High Throughput Screening for Foot and Mouth Disease Virus Antivirals | FMDV antiviral cell-based qHTS | Potency, µM (highest dose often 57.9 µM), for inactives: at the top dose activity change, negative = inhibition, hits mostly inhibitors | 1.2% of 410,000 active; calls by dose curve; tested in HEK293T cells; further: read-out not given here; potency means the concentration at half of the fitted maximal effect; nearly all actives have a fitted effect of over 45% in size
MARV entry inh: qHTS for inhibitors of binding or entry into cells for Marburg Virus; Marburg virus pseudotyped entry inhibition, cell reporter; Potency, µM (doses to about 37.8 µM), for inactives: top-dose activity change, negative = inhibition, hits mostly inhibitors; 1.8% of 300,000 active; AID 540276, 2011; calls by dose curve; tested in HEK293 cells; further: potency means the concentration at half of the fitted maximal effect
LASV entry inh: qHTS for Inhibitors of binding or entry into cells for Lassa Virus | AID 540256, 2011 | Potency, µM (titrated, usually from 37.9 µM), without a hit: at the top dose activity change, negative = inhibition, usual class: inhibitors | 1.2% of 300,000 active | Lassa virus pseudotype entry inhibition, cell reporter; calls by dose curve; tested in HEK293 cells; further: potency means the concentration at half of the fitted maximal effect; nearly all actives have a fitted effect of over 50% in size
HCMV antiviral: qHTS Assay for inhibitors of the human cytomegalovirus (HCMV); HFF cells, HCMV-luciferase reporter, 72 h; hits give low values; activity change, negative = inhibition, % at 57.5 µM; 4.5% of 410,000 active; in the data active means activity change below about -60%; inconclusive means no clear call, values can overlap the other calls; inactive means above about -39%
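Cell-based, HFFs, 1000 cells/well, 16 h 37C; cpds in DMSO + HCMV-luc, MOI 1 PFU/cell; 72 h 37C; OneGlo luminescence after 5 min RT; norm. to buffer vs Salinomycin 10uM.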
* hit, by the source's call; [ ] = dose if it differs, or a comment. A selection: hits, their analogues and other compounds. The true share with any hit is near 6.2%. On the % scale 0 is the no-effect control and ±100 the full control effect.

O=C(Oc1ccc(C(=S)N2CCOCC2)cc1)c1ccc(Br)cc1 was read as FMDV inh -2.8%, MARV entry inh 8.3%, LASV entry inh -14.7% and HCMV antiviral -60.4*.
CCOCC(=O)Nc1nc2ccc(C)cc2s1 was read as FMDV inh -39.9%, MARV entry inh -18.3%, LASV entry inh 11.2µM* and HCMV antiviral 67.0.
`O=C(Nc1nnc(-c2ccc(F)cc2)o1)c1cccc([N+](=O)[O-])c1` gave FMDV inh 19.0%, MARV entry inh inconclusive, LASV entry inh -25.1% and HCMV antiviral -98.2*.
Screening COC(=O)c1c(NC(=O)COC(=O)CC(NC(C)=O)c2ccccc2)sc(C)c1C (stereo unspecified) returned FMDV inh -20.3%, MARV entry inh 6.4%, LASV entry inh -2.1%[46.1 µM] and HCMV antiviral -14.7.
NC(=O)CC(NC(=O)Cc1ccc(Br)cc1)c1ccc(N2CCN(c3ccccn3)CC2)c([N+](=O)[O-])c1 (stereo unspecified) was read as FMDV inh inconclusive and HCMV antiviral -29.3.
Screening C/C=C/c1ccc(OCCn2nnc3ccccc32)c(OC)c1 returned FMDV inh 18.6% and HCMV antiviral 88.6.
Screening O=C1c2ccccc2NC(c2ccccc2)N1Cc1ccccc1 (stereo unspecified) returned FMDV inh -22.8%, MARV entry inh 2.5%, LASV entry inh inconclusive and HCMV antiviral 48.4.
`C=CCNC(=S)NNC(=O)c1ccncc1` gave FMDV inh 1.5% and HCMV antiviral -63.9*.
Screening O=C(NC1CCCCCC1)c1ccc(=O)n(Cc2ccccc2)n1 returned FMDV inh -17.9% and HCMV antiviral -65.6*.
`CC(C)(C)NC(=O)C[C@H]1C[C@H](C(=O)N2CCCCC2)[C@@]2(CCc3ccccc3)c3[nH]c4ccc(Cl)cc4c3CCN2C1=O` gave FMDV inh -14.0% and HCMV antiviral -6.2.
For Cc1cc(C)cc(CC(Cc2nc3ccccc3[nH]2)c2nc3ccccc3[nH]2)c1 (stereo unspecified) the results were FMDV inh inconclusive, MARV entry inh inconclusive, LASV entry inh inconclusive and HCMV antiviral -101.3*.
Screening CSC1=NC=C(C#N)C2=NC(c3c(Cl)cccc3Cl)NN12 (stereo unspecified) returned FMDV inh 39.8µM*.
CC(=O)c1ccc(N2CCN(C(=O)c3ccc(Br)cc3)CC2)c(F)c1 was read as FMDV inh 0.0%, MARV entry inh 15.1%[46.1 µM], LASV entry inh 4.9% and HCMV antiviral 39.3.
Screening CC(C)c1ccc(N2C(=O)CSC23C(=O)N2CCCc4cccc3c42)cc1 (stereo unspecified) returned FMDV inh -0.4%, MARV entry inh 7.9%, LASV entry inh -1.1% and HCMV antiviral -110.6*.
`CNc1ncn(-c2c(C)cccc2C)c(=O)n1` gave HCMV antiviral -98.7*.
`O=C(C[n+]1cc(-c2ccc(Cl)cc2)n2c1CCC2)Nc1nc(-c2ccc(F)cc2)cs1` gave FMDV inh -6.7%, MARV entry inh 8.9% and HCMV antiviral -62.9*.
For O=C(/C=C/c1ccccc1)c1ccccn1 the results were FMDV inh 23.6%, MARV entry inh 17.0%, LASV entry inh -1.2% and HCMV antiviral 27.2.
For Cc1ccc(Cn2cnc3c(cnn3-c3ccc(F)cc3)c2=O)cc1 the results were FMDV inh -17.0% and HCMV antiviral -36.8.
Screening COc1ccc(C[C@@H]2OC3(C=CC(=O)C=C3)O[C@H]2Cc2ccc(OC)cc2)cc1 returned FMDV inh 14.1µM*, MARV entry inh 2.51µM* and LASV entry inh inconclusive.
O=C(Nc1nccs1)C1CC(=O)N(CCc2ccccc2)C1 (stereo unspecified) was read as FMDV inh -16.8%, MARV entry inh 23.2%, LASV entry inh -14.1% and HCMV antiviral -3.3.
`Cc1c(C(=O)c2ccccc2)c2ccccn2c1CCc1ccccn1` gave FMDV inh -23.3%, MARV entry inh inconclusive, LASV entry inh inconclusive and HCMV antiviral -12.2.
Screening O=C(/C=C/c1ccc([N+](=O)[O-])cc1)N1CCN(S(=O)(=O)c2ccccc2)CC1 returned FMDV inh inconclusive, MARV entry inh 20.5%, LASV entry inh -5.5% and HCMV antiviral 0.0.
CCN(CC)Cc1ccc(NC(=O)c2sc3cc(Cl)ccc3c2Cl)cc1 was read as FMDV inh inconclusive, MARV entry inh inconclusive, LASV entry inh inconclusive and HCMV antiviral -103.8*.
Screening Cc1ccc(C(=O)NN=C2CCCCCC2)s1 returned FMDV inh 39.5% and HCMV antiviral inconclusive.
`CN(C(=O)CSc1nncn2c1cc1occc12)c1ccccc1` gave FMDV inh -20.9%, LASV entry inh 6.0%[46.1 µM] and HCMV antiviral -97.7*.
For CC(C)Oc1ccc(CCC(=O)N/N=C/c2ccncc2)cc1 the results were FMDV inh 3.0%, MARV entry inh 0.8%[46.1 µM], LASV entry inh 1µM* and HCMV antiviral -6.2.
Cc1cc(Nc2cccc(Cl)c2)nc(N2CCOCC2)n1 was read as FMDV inh -17.3%, MARV entry inh inconclusive, LASV entry inh -11.9% and HCMV antiviral 60.4.
For Cc1cc(-n2c(=O)c(C#N)cc3c(=O)n4ccccc4nc32)no1 the results were FMDV inh 4.6%, MARV entry inh -12.0%, LASV entry inh 16.4% and HCMV antiviral 27.3.
Cc1cccc(-n2ncc3c(N4CCCCCC4)ncnc32)c1 was read as FMDV inh 15.8µM*, LASV entry inh -5.1%[46.1 µM] and HCMV antiviral -60.6*.
`Cc1ccc(CN2C(=O)c3ccccc3NC2c2cc(Br)ccc2O)cc1` (stereo unspecified) gave FMDV inh -9.4%, MARV entry inh inconclusive, LASV entry inh inconclusive and HCMV antiviral -79.4*.
Screening COc1ccc(-c2nc(CNS(=O)(=O)c3ccc(F)cc3)cs2)cc1 returned FMDV inh inconclusive, MARV entry inh -19.9%[46.1 µM], LASV entry inh inconclusive and HCMV antiviral -72.9*.
`COc1cccc(NC(=O)Nc2nnc(Cc3ccc(OC)c(OC)c3)s2)c1` gave FMDV inh -22.1%, MARV entry inh inconclusive, LASV entry inh inconclusive and HCMV antiviral -14.6.
`Cc1cc(C)cc(NC(=O)Cn2c(=O)n(-c3cc(C)cc(C)c3)c(=O)c3oc4ccccc4c32)c1` gave FMDV inh -10.1%, LASV entry inh 4.2%[46.1 µM] and HCMV antiviral -60.7*.

Screening data from PubChem BioAssay.
